# From article PMC7862700, “An all-to-all approach to the identification of sequence-specific readers for epigenetic DNA modifications on cytosine”
# Legend:
# Experiment in all cases: DAPPL (digital affinity profiling via proximity ligation, sequencing); 10 mM Tris-HCl pH 7.5, 50 mM NaCl, 1 mM DTT, 4% glycerol, room temperature, 30 min; GST-TFs on glutathione beads, 16-mer random dsDNA library, 0.1% formaldehyde crosslink after washing; high values mean tight binding
# FLI1 = target: T1, FLI1 (Homo sapiens, UniProt Q01543 1-452); details: protein: recombinant; tags: N-terminal GST; dsDNA, one strand shown
# T1 sequence: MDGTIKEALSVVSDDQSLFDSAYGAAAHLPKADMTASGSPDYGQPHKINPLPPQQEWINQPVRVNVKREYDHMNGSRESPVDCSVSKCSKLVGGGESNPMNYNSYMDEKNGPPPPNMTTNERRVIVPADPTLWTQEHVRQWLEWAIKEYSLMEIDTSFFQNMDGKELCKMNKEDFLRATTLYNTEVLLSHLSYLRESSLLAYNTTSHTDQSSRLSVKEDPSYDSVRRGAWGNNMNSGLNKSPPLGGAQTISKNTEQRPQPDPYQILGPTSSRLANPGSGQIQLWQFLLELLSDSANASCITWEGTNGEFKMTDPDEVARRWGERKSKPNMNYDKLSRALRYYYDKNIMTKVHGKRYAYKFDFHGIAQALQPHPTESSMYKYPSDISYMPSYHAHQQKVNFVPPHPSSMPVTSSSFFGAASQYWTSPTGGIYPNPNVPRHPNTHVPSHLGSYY
# Outline: (§1)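 GST fusions of human transcription factors were expressed in yeast and captured with glutathione beads. Once given DNA barcodes and pooled alongside a tag-only sample, they were incubated for 30 min at room temperature with 200 nmole of a random double-stranded 16-mer DNA library in Tris/NaCl/DTT/glycerol buffer, then washed, crosslinked (0.1% formaldehyde), proximity-ligated, PCR-amplified and sequenced on an Illumina NextSeq500. The binding signal of each hexamer is its read frequency for a factor divided by its frequency for the tag-only sample.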
# ELK1 = target: T2, ELK1 (Homo sapiens, UniProt P19419 1-428); details: protein: recombinant; tags: N-terminal GST; dsDNA, one strand shown
# T2 sequence: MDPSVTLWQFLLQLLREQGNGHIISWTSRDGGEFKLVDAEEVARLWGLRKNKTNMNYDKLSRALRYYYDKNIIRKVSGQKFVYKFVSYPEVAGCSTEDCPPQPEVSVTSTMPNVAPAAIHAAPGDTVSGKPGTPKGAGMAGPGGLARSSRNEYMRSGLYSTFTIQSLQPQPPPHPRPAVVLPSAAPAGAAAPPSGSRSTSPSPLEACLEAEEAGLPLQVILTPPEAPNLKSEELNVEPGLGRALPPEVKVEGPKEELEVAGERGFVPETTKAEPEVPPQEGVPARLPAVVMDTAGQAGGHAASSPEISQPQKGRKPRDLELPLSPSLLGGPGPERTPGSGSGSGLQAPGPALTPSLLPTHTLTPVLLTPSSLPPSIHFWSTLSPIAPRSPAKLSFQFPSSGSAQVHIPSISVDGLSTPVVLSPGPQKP
# Outline: as §1
# GABPA = target: T3, GABPA (Homo sapiens, UniProt Q06546 1-454); details: protein: recombinant; tags: N-terminal GST; dsDNA, one strand shown
# T3 sequence: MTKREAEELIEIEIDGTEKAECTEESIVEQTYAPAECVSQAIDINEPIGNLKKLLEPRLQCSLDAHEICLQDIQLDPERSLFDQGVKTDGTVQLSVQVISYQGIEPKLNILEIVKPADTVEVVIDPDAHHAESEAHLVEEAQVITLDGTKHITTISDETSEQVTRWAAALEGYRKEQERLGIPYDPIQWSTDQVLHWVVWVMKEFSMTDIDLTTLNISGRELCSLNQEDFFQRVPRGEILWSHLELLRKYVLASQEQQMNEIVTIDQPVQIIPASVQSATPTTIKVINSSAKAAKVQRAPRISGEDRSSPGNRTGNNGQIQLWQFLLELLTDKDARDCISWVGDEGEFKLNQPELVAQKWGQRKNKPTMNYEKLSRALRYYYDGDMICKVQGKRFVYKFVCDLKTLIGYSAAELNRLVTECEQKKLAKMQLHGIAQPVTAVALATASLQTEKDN
# Outline: as §1
# ERG = target: T4, ERG (Homo sapiens, UniProt P11308 1-479); details: protein: recombinant; tags: N-terminal GST; dsDNA, one strand shown
# T4 sequence: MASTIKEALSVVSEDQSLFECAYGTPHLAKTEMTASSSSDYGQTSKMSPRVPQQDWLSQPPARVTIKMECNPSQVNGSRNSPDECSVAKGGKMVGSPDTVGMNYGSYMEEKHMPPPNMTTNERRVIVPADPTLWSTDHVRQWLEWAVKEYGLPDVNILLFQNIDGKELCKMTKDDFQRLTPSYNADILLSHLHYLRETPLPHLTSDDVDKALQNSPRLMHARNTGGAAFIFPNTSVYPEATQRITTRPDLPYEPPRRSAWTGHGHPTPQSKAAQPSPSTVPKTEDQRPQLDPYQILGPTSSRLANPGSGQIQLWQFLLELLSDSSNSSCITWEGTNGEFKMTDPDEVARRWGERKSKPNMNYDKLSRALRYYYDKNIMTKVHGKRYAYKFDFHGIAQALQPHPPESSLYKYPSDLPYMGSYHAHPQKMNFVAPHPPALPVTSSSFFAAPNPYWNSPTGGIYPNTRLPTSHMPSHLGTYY
# Outline: as §1
# ELF1 = ELF1 (Homo sapiens, UniProt P32519 1-619); details: protein: recombinant; tags: N-terminal GST; dsDNA, one strand shown
# Chain of ELF1 (P32519 whole entry): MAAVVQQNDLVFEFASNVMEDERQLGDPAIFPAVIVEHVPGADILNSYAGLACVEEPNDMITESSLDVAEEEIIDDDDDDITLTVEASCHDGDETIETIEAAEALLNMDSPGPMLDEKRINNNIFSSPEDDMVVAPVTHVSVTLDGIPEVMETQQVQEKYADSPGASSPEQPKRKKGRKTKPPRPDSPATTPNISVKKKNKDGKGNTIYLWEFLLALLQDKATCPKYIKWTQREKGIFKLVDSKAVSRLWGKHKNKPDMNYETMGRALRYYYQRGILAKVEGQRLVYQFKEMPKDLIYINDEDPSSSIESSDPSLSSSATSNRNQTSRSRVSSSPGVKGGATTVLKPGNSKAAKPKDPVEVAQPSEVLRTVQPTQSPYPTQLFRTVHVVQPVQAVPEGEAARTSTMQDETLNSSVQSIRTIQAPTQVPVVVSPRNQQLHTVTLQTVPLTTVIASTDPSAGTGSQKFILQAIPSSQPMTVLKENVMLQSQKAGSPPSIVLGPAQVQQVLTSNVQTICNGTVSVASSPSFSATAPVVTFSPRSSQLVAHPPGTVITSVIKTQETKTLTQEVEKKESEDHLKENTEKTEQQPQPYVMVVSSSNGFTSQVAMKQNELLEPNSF
# Outline: as §1
# EHF = target: T5, EHF (Homo sapiens, UniProt Q9NZC4 1-300); details: protein: recombinant; tags: N-terminal GST; dsDNA, one strand shown
# T5 sequence: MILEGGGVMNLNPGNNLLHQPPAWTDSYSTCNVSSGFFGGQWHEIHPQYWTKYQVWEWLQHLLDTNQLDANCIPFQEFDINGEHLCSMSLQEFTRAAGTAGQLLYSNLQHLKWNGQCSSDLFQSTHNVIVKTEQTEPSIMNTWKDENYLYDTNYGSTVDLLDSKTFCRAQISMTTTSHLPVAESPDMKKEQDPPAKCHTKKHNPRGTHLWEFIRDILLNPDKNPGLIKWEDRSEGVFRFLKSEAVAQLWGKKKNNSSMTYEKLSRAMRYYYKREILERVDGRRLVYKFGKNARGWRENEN
# Outline: as §1
# SPI1 = SPI1 (Homo sapiens, UniProt P17947 1-270); details: protein: recombinant; tags: N-terminal GST; dsDNA, one strand shown
# Outline: as §1
# ELK3 = target: T6, ELK3 (Homo sapiens, UniProt P41970 1-407); details: protein: recombinant; tags: N-terminal GST; dsDNA, one strand shown
# T6 sequence: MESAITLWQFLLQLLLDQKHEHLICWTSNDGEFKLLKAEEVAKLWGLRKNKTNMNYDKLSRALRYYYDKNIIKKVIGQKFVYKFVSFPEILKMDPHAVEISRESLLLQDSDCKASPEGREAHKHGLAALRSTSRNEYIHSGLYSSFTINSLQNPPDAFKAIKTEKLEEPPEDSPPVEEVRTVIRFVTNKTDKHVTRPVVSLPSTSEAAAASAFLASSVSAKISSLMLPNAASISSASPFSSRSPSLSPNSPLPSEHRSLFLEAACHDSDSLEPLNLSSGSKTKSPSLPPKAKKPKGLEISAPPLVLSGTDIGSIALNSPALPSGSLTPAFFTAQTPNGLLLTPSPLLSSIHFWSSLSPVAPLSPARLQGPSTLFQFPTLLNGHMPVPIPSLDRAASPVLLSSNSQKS
# Outline: as §1
# FEV = target: T7, FEV (Homo sapiens, UniProt Q99581 1-238); details: protein: recombinant; tags: N-terminal GST; dsDNA, one strand shown
# T7 sequence: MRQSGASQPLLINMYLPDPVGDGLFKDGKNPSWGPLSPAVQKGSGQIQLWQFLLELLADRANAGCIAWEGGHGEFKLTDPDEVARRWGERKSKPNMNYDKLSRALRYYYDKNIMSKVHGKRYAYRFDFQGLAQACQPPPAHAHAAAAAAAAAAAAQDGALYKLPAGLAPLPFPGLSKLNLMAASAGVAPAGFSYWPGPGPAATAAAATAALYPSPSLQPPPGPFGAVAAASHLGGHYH
# Outline: as §1
# ETV5 = ETV5 (Homo sapiens, UniProt P41161 1-510); details: protein: recombinant; tags: N-terminal GST; dsDNA, one strand shown
# Chain of ETV5 (P41161 whole entry): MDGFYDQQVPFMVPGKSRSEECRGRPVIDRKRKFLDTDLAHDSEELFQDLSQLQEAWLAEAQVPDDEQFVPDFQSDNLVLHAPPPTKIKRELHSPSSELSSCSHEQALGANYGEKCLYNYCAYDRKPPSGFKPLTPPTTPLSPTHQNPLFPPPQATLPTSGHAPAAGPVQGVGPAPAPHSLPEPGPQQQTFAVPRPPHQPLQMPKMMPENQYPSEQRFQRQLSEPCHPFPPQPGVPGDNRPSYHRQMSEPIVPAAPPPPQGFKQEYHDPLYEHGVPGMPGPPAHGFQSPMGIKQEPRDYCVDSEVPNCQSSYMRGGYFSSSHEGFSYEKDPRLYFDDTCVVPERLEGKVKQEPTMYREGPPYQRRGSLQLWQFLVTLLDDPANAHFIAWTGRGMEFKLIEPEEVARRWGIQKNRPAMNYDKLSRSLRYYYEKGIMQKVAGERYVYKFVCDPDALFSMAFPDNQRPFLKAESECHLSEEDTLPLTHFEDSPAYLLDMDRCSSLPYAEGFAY
# Outline: as §1
# HSF1 = HSF1 (Homo sapiens, UniProt Q00613 1-529); details: protein: recombinant; tags: N-terminal GST; chain copies: 3; dsDNA, one strand shown
# Chain of HSF1 (Q00613 whole entry): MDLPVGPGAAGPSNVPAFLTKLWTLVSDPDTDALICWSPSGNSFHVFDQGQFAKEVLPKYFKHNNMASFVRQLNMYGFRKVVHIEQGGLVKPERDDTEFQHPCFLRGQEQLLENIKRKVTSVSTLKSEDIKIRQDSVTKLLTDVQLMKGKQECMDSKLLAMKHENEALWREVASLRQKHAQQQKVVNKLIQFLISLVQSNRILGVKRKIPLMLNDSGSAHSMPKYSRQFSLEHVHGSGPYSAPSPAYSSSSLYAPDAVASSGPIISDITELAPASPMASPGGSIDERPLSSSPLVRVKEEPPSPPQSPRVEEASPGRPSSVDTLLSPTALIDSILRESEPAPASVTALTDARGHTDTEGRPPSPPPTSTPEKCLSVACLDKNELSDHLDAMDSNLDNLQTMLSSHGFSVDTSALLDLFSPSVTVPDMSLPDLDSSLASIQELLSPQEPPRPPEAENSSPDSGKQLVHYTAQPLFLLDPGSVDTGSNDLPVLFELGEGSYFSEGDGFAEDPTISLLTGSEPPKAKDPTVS
# Outline: as §1
# SPIC = target: T8, SPIC (Homo sapiens, UniProt Q8N5J4 1-248); details: protein: recombinant; tags: N-terminal GST; dsDNA, one strand shown
# T8 sequence: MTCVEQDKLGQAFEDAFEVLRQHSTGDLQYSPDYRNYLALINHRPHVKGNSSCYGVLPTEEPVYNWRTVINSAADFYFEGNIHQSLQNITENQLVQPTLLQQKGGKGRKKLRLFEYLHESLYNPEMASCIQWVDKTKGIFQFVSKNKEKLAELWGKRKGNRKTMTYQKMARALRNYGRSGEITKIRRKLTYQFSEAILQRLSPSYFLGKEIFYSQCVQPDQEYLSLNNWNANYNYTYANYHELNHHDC
# Outline: as §1
# ELF4 = ELF4 (Homo sapiens, UniProt Q99607 1-663); details: protein: recombinant; tags: N-terminal GST; dsDNA, one strand shown
# Chain of ELF4 (Q99607 whole entry): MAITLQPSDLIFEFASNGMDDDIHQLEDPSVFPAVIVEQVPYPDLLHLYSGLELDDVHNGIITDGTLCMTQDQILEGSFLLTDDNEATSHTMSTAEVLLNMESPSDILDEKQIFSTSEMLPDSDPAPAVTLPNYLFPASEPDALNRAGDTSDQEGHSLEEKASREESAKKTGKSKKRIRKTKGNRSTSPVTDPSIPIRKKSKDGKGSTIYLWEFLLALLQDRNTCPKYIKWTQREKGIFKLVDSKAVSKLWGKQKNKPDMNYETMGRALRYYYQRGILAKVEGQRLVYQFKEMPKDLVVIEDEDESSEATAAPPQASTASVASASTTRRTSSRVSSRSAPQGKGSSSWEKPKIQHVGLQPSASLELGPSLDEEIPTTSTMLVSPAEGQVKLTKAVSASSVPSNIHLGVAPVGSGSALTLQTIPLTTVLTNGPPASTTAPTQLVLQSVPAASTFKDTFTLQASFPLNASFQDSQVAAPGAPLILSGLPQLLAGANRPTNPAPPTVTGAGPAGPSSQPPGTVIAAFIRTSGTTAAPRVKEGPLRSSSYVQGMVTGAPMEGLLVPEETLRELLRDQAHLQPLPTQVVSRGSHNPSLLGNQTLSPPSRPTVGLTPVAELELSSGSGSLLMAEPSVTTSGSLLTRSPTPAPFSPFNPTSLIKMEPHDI
# Outline: as §1
# ELK4 = target: T9, ELK4 (Homo sapiens, UniProt P28324-2 1-405); details: protein: recombinant; tags: N-terminal GST; dsDNA, one strand shown
# T9 sequence: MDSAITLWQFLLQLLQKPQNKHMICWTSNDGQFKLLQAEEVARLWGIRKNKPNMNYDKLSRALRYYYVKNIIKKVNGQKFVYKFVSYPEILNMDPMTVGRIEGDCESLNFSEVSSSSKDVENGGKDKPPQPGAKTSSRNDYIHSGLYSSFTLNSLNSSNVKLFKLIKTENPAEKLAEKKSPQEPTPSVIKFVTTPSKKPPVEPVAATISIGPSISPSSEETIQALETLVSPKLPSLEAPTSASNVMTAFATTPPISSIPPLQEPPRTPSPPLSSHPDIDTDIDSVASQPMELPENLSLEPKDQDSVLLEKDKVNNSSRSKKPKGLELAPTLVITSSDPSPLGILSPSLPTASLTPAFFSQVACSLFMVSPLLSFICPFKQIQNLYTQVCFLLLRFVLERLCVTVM
# Outline: as §1
# ETV2 = target: T10, ETV2 (Homo sapiens, UniProt O00321 1-342); details: protein: recombinant; tags: N-terminal GST; dsDNA, one strand shown
# T10 sequence: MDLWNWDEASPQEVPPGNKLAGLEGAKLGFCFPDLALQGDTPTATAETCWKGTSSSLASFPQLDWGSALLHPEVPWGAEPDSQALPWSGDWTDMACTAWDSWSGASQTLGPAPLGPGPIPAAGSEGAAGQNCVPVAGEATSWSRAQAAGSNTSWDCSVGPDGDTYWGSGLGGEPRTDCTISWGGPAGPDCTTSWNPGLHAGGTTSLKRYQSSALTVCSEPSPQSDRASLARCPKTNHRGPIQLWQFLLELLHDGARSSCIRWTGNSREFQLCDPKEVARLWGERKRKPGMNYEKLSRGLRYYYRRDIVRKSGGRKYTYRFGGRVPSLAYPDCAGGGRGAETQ
# Outline: as §1
# ELF3 = target: T11, ELF3 (Homo sapiens, UniProt P78545 1-371); details: protein: recombinant; tags: N-terminal GST; dsDNA, one strand shown
# T11 sequence: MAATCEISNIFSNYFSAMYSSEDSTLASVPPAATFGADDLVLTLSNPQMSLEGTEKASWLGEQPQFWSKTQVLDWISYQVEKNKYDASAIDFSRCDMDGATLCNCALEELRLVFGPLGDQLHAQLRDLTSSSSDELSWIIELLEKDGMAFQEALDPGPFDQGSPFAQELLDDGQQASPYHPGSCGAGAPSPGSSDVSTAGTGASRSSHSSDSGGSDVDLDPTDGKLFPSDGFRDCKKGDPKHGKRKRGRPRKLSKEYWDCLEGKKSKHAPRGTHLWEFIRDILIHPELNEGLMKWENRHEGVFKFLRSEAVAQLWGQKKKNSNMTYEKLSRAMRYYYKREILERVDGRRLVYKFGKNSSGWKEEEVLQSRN
# Outline: as §1
# ETV1 = ETV1 (Homo sapiens, UniProt P50549 1-477); details: protein: recombinant; tags: N-terminal GST; dsDNA, one strand shown
# Chain of ETV1 (P50549 whole entry): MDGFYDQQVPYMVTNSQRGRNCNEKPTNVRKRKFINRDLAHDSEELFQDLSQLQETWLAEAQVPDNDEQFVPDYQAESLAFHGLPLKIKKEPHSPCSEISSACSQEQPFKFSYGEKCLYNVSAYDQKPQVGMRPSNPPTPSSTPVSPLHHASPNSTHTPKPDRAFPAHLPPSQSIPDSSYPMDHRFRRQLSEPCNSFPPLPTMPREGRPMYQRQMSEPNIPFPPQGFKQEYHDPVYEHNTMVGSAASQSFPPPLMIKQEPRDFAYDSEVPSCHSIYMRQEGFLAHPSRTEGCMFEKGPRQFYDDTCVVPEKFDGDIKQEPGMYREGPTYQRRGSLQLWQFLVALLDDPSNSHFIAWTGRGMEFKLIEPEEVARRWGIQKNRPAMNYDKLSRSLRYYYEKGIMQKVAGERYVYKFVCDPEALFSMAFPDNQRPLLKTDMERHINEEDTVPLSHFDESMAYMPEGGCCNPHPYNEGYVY
# Outline: as §1
sequence,measurement,setting,value
ACGACG,binding signal,FLI1,"1.15 fold enrichment (6-mer frequency, TF over GST control)"
same,binding signal,ELK1,"1.15 fold enrichment (6-mer frequency, TF over GST control)"
same,binding signal,GABPA,"1.22 fold enrichment (6-mer frequency, TF over GST control)"
same,binding signal,ERG,"1.1 fold enrichment (6-mer frequency, TF over GST control)"
same,binding signal,ELF1,"1.09 fold enrichment (6-mer frequency, TF over GST control)"
same,binding signal,EHF,"1.1 fold enrichment (6-mer frequency, TF over GST control)"
same,binding signal,SPI1,"1.11 fold enrichment (6-mer frequency, TF over GST control)"
same,binding signal,ELK3,"1.15 fold enrichment (6-mer frequency, TF over GST control)"
same,binding signal,FEV,"1.17 fold enrichment (6-mer frequency, TF over GST control)"
same,binding signal,ETV5,"1.18 fold enrichment (6-mer frequency, TF over GST control)"
same,binding signal,HSF1,"1.02 fold enrichment (6-mer frequency, TF over GST control)"
same,binding signal,SPIC,"1.05 fold enrichment (6-mer frequency, TF over GST control)"
same,binding signal,ELF4,"1.2 fold enrichment (6-mer frequency, TF over GST control)"
same,binding signal,ELK4,"1.17 fold enrichment (6-mer frequency, TF over GST control)"
same,binding signal,ETV2,"1.16 fold enrichment (6-mer frequency, TF over GST control)"
same,binding signal,ELF3,"1.17 fold enrichment (6-mer frequency, TF over GST control)"
same,binding signal,ETV1,"1.01 fold enrichment (6-mer frequency, TF over GST control)"
